Results on 25 molecules are retold here after the supplement of paper PMC10037445.

Structures are written as SMILES. Whole data set: some 2,900 compounds, median “IRF Lucia reporter activity, fold change vs agonist alone” near 0.9, cut for the highest 2% near 2.8. The sample as a whole holds a higher share of the highest values than the screen did.

Experiment [1] relates to RAW-Dual. The experiment can be described thus: IRF Lucia reporter activity, fold change vs agonist alone; higher = enhanced IRF activity. The following applies: agonist: MPLA (TLR4) […]. A digest of the protocol:
(§1)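 Supernatant from RAW-Dual macrophages was read after 20 hours for IRF by QuantiLuc luminescence and for NF-κB by QuantiBlue absorbance at 620 nm. The cells (50,000 cells/well in DMEM, 384-well plates, 37 °C, 5% CO2) had received 50 nL of library stock by pin tool and, 1 h later, a PRR agonist. Reporter activity is expressed relative to agonist-alone wells as fold change, and wells were flagged cytotoxic if IncuCyte confluency was under 70% of agonist controls in both mask sets.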

For experiment [2], the system named is RAW-Dual. The experiment can be described thus: IRF Lucia reporter activity, fold change vs agonist alone; cytotoxicity flag (confluency mask): cytotoxic (confluency <70% of control); higher = enhanced IRF activity. In outline:
as §1

Experiment [3] concerns RAW-Dual. The experiment can be described thus: IRF Lucia reporter activity, fold change vs agonist alone; cytotoxicity flag (confluency mask): not cytotoxic; higher = enhanced IRF activity. In outline:
as §1

Where [4] appears, read: agonist: 3'3'-cGAMP (STING) 10 ug/mL.
The mark [5] stands for this setting: library stock concentration (final ~1000-fold dilution): 10 mM, cytotoxicity flag (confluency mask): not cytotoxic.

Regarding `COc1cc2c(cc1O)CCC1C2CCC2(C)C(O)CCC12` (centres undefined), the “IRF Lucia reporter activity” value with RAW-Dual [1] (library stock concentration (final ~1000-fold dilution): 10 mM, cytotoxicity flag (confluency mask): cytotoxic (confluency <70% of control)) was 1.31.
Turning to `COc1cc2c(cc1O)CCC1C2CCC2(C)C(O)CCC12` (centres undefined) (library stock concentration (final ~1000-fold dilution): 10 mM), the “IRF Lucia reporter activity” value with RAW-Dual [2] (setting [4]) was 0.205; in the experiment with RAW-Dual [2] (agonist: LPS (TLR4) 0.1 ug/mL) it was 1.03.
Take `O=C(NOCC(O)CO)c1cc(Br)c(F)c(F)c1Nc1ccc(I)cc1F` (centres undefined) (library stock concentration (final ~1000-fold dilution): 10 mM): the entries for the “IRF Lucia reporter activity” value with RAW-Dual [3] (setting [4]) and in the experiment with RAW-Dual [3] (agonist: LPS (TLR4) 0.1 ug/mL) were 0.713 and 2.11, respectively.
Turning to `O=C(NOCC(O)CO)c1cc(Br)c(F)c(F)c1Nc1ccc(I)cc1F` (centres undefined), the “IRF Lucia reporter activity” value with RAW-Dual [1] (setting [5]) came out at 2.39.
`Cc1cc(C(=O)NOCCO)c(Nc2ccc(I)cc2F)n(C)c1=O` (library stock concentration (final ~1000-fold dilution): 10 mM): the “IRF Lucia reporter activity” value with RAW-Dual [3] (setting [4]) amounted to 0.824; with RAW-Dual [3] (agonist: LPS (TLR4) 0.1 ug/mL) it was 2.13.
Regarding `O=C(NOCC(O)CO)c1ccc(F)c(F)c1Nc1ccc(I)cc1F` (centres undefined), in the experiment on RAW-Dual [1] (setting [5]), the “IRF Lucia reporter activity” value was found to be 3.52.
Still for that read-out and setting: in the case of `O=C(NOCC1CC1)c1ccc(F)c(F)c1Nc1ccc(I)cc1Cl` it was 2.05.
In the case of `Cn1c(=O)c(F)c(Nc2ccc(I)cc2F)c2c(=O)n(CC(O)CO)cnc21` (centres undefined) (library stock concentration (final ~1000-fold dilution): 10 mM), the results for the “IRF Lucia reporter activity” value in the experiment with RAW-Dual [3] (setting [4]) and with RAW-Dual [3] (agonist: LPS (TLR4) 0.1 ug/mL) were 0.517 and 0.819, respectively.
For the molecule `Cc1cc(C(=O)NOCCO)c(Nc2ccc(I)cc2F)n(C)c1=O`, in the experiment with RAW-Dual [1] (setting [5]), the “IRF Lucia reporter activity” value worked out at 2.81.
On the same count and under the same terms, in the case of `Cn1c(=O)c(F)c(Nc2ccc(I)cc2F)c2c(=O)n(CC(O)CO)cnc21` (centres undefined) it was 1.23.
`O=C(NOCC(O)CO)c1ccc(F)c(F)c1Nc1ccc(I)cc1F` (centres undefined) (library stock concentration (final ~1000-fold dilution): 10 mM): the “IRF Lucia reporter activity” value was 0.903 in the experiment on RAW-Dual [3] (setting [4]) and 3.61 in the experiment with RAW-Dual [3] (agonist: LPS (TLR4) 0.1 ug/mL).
The corresponding values for `O=C(NOCCO)c1ccc2cncn2c1Nc1ccc(I)cc1F` (library stock concentration (final ~1000-fold dilution): 10 mM) are 0.814 and 3.65.
As for `O=C(NOCCO)c1ccc2cncn2c1Nc1ccc(I)cc1F`, the “IRF Lucia reporter activity” value with RAW-Dual [1] (setting [5]) stood at 3.27.
Turning to `O=C(NOCC1CC1)c1ccc(F)c(F)c1Nc1ccc(I)cc1Cl` (library stock concentration (final ~1000-fold dilution): 10 mM), the “IRF Lucia reporter activity” value in the experiment with RAW-Dual [3] (setting [4]) came out at 0.525; in the experiment with RAW-Dual [3] (agonist: LPS (TLR4) 0.1 ug/mL), 2.5.
As to `Br.Br.Br.Br.Br.Br.c1ccc(CNCc2ccc(CN3CCCNCCNCCCNCC3)cc2)nc1`, in the experiment on RAW-Dual [1] (library stock concentration (final ~1000-fold dilution): 10 mM water, cytotoxicity flag (confluency mask): not cytotoxic), the “IRF Lucia reporter activity” value came to 1.35.
With `Br.Br.Br.Br.Br.Br.c1ccc(CNCc2ccc(CN3CCCNCCNCCCNCC3)cc2)nc1` (library stock concentration (final ~1000-fold dilution): 10 mM water), the “IRF Lucia reporter activity” value with RAW-Dual [3] (setting [4]) turned out to be 1.07; in the experiment with RAW-Dual [3] (agonist: LPS (TLR4) 0.1 ug/mL), 0.886.
The corresponding values for `COc1cc2ccc(=O)oc2c(OC)c1O` (library stock concentration (final ~1000-fold dilution): .1 mM) are 1.07 and 0.255.
Turning to `NC1=NC2(c3cc(NC(=O)c4ccc(F)cn4)ccc3F)COCC2CS1` (centres undefined), the “IRF Lucia reporter activity” value in the experiment with RAW-Dual [1] (setting [5]) worked out at 1.04.
Consider `NC1=NC2(c3cc(NC(=O)c4ccc(F)cn4)ccc3F)COCC2CS1` (centres undefined) (library stock concentration (final ~1000-fold dilution): 10 mM), for which the “IRF Lucia reporter activity” value with RAW-Dual [3] (setting [4]) was determined as 1.08; with RAW-Dual [3] (agonist: LPS (TLR4) 0.1 ug/mL) it was 0.998.
The matching figures for `Cn1cc(-c2cc3c(-c4ccc(CNC(=O)c5noc(C(C)(C)C)n5)c(F)c4)ncnc3[nH]2)cn1` (library stock concentration (final ~1000-fold dilution): 10 mM): 0.039 and 0.396.
The matching figures for `Cc1nnc(SCC2=C(C(=O)O)N3C(=O)C(NC(=O)Cn4cnnn4)C3SC2)s1` (centres undefined) (library stock concentration (final ~1000-fold dilution): 10 mM): 1.08 and 1.26.
Take `Cc1nnc(SCC2=C(C(=O)O)N3C(=O)C(NC(=O)Cn4cnnn4)C3SC2)s1` (centres undefined): the “IRF Lucia reporter activity” value in the experiment with RAW-Dual [1] (setting [5]) came out at 1.07.
As to `Cc1ccsc1C(=CCCN1CCCC(C(=O)O)C1)c1sccc1C` (centres undefined) (library stock concentration (final ~1000-fold dilution): 10 mM), the “IRF Lucia reporter activity” value was found to be 0.964 in the experiment with RAW-Dual [3] (setting [4]) and 1.29 with RAW-Dual [3] (agonist: LPS (TLR4) 0.1 ug/mL).
Consider `Cc1ccsc1C(=CCCN1CCCC(C(=O)O)C1)c1sccc1C` (centres undefined), for which the “IRF Lucia reporter activity” value in the experiment on RAW-Dual [1] (setting [5]) was found to be 1.
As for `COC1CC2CCC(C)C(O)(O2)C(=O)C(=O)N2CCCCC2C(=O)OC(C(C)CC2CCC(OP(C)(C)=O)C(OC)C2)CC(=O)C(C)C=C(C)C(O)C(OC)C(=O)C(C)CC(C)C=CC=CC=C1C` (centres undefined) (library stock concentration (final ~1000-fold dilution): 10 mM), the “IRF Lucia reporter activity” value in the experiment on RAW-Dual [3] (setting [4]) was 1.03; in the experiment with RAW-Dual [3] (agonist: LPS (TLR4) 0.1 ug/mL), 1.6.
